Assay results published in paper PMC7819943, “Rice protein-binding microarrays: a tool to detect cis-acting elements near promoter regions in rice”.
Whole data set: some 39,000 sequences, median “fluorescence intensity (a.u.)” near 4,300, cut for the highest 2% near 39,000. The list comes from a sample in which the highest values are over-represented; it also holds similar and randomly drawn sequences.

target: T1, OsSMF1 (Oryza sativa, UniProt Q6ZLB0 1-436); test: protein-binding microarray (RPBM); PBS, 2% BSA, 51.3 ng/ul salmon testes DNA, 50 uM zinc acetate, 200 nM TF, 25 C, 1 h; high values mean tight binding; settings: protein: recombinant; tags: N-terminal polyhistidine and DsRed monomer fusion (pET32a); chain copies: 2; label: CyDye5-dUTP incorporated in the synthesized complementary strand; 3' TTTTT single-stranded linker to array surface; dsDNA, one strand shown
T1 sequence: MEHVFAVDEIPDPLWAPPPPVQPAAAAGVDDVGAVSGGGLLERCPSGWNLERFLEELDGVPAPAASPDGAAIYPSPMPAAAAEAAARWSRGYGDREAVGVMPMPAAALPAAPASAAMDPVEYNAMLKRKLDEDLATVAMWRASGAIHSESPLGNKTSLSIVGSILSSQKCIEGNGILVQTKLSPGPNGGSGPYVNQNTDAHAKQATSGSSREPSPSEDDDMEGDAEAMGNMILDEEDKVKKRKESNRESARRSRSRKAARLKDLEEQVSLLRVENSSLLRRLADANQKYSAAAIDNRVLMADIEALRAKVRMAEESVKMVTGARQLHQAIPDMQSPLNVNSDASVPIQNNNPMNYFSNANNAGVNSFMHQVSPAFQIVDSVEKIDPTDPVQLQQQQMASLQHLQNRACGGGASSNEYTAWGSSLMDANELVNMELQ
Outline: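 The binding signal is fluorescence intensity per array feature (arbitrary units). Readings came from an Axon 4000B scanner after a washed, 2% BSA-blocked, double-stranded custom Agilent array had been incubated for 1 h at 25 °C with 200 nM protein and 50 µM zinc acetate. The protein was a Ni–NTA-purified transcription factor fused N-terminally to polyhistidine and DsRed, expressed in E. coli BL21-CodonPlus.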

Sequence | binding signal
ACGCGCGGGCGTGGCTGACGTGGCCCGGAGAAGGCGGAGGCGGAGTCACCTAGTGCAG | 5770 fluorescence intensity (a.u.)
CACCCACGAGCACACCCGTACCAGGGGACGAGGAGGTGGACGGAGTCACCTAGTGCAG | 38300 fluorescence intensity (a.u.)
AGCAAGCAAAGCCGAAGAATTGTTACACGGCCAAAGTGGACGGAGTCACCTAGTGCAG | 41200 fluorescence intensity (a.u.)
CGCATACCGGCCAGAAACACGACGGCGACGAGGTGCACTACGGAGTCACCTAGTGCAG | 41500 fluorescence intensity (a.u.)
TCGTCGATGTCACCGCCACCACCGTCGTCATCGCTGCCTTCGGAGTCACCTAGTGCAG | 3820 fluorescence intensity (a.u.)
ACCGGCTCACTTATGCGCGCGCGGCGCTGAGGTGGCCGCACGGAGTCACCTAGTGCAG | 5200 fluorescence intensity (a.u.)
CCCTCCCTCCGCCTCCGCCCATCCAATTTCTTACCCCGTTCGGAGTCACCTAGTGCAG | 3230 fluorescence intensity (a.u.)
AGCGGCGTCGTCTCGGCGGTGGCCGGTGCCACGGCGGCGGCGGAGTCACCTAGTGCAG | 6200 fluorescence intensity (a.u.)
TAAAGTAAACTCGATCTCTTTCCGAGAAGTGTATTATTTTCGGAGTCACCTAGTGCAG | 41400 fluorescence intensity (a.u.)
ATTTGGGCGGCAAGCTGACGTGGCACACGGCGTCATGACTCGGAGTCACCTAGTGCAG | 18100 fluorescence intensity (a.u.)
CTTTTGCTCACATGGCGTGCCACCGTGGCGTGCCCGCATGCGGAGTCACCTAGTGCAG | 16200 fluorescence intensity (a.u.)
TCACATGATGTCTTGGATGTTGTGTAGAAATTCTCTTTCCCGGAGTCACCTAGTGCAG | 3560 fluorescence intensity (a.u.)
ATATATACCTGCATACACTAGACTAGTATAATACCTGGCACGGAGTCACCTAGTGCAG | 3530 fluorescence intensity (a.u.)
ATTGCCACGTAGGCGCCACGTGGCGCCACATCAGCAAAACCGGAGTCACCTAGTGCAG | 40700 fluorescence intensity (a.u.)
CAATCCGTTGATCGGGGTCGTAGTCCATCGACAGAAATTACGGAGTCACCTAGTGCAG | 41800 fluorescence intensity (a.u.)
TTACTGCTACCTCCACTTCATGTTATAAGTTGTTTTACCTCGGAGTCACCTAGTGCAG | 3480 fluorescence intensity (a.u.)
TTGCAGCATCACCTGGCGAGGCGTAGCTAGGAGATGCAGACGGAGTCACCTAGTGCAG | 40100 fluorescence intensity (a.u.)
ATTATTCATAAGCTGAATATTCTTATTCATACATTCGGATCGGAGTCACCTAGTGCAG | 6460 fluorescence intensity (a.u.)
CGGCGCAGATCCGGCGAGCGGCGGCGGCGGAAGCTGATGGCGGAGTCACCTAGTGCAG | 39900 fluorescence intensity (a.u.)
ACCCACACCTCGTCCCCGTCACCTCCTATATCATCGTCATCGGAGTCACCTAGTGCAG | 6470 fluorescence intensity (a.u.)
GCAGGGCAGGCTGACAGCTCATCTTCTCAGAGGATCCGATCGGAGTCACCTAGTGCAG | 5100 fluorescence intensity (a.u.)
TTAATGTCCGAACACCTCATACAACGTGACGCGTCAAAACCGGAGTCACCTAGTGCAG | 6890 fluorescence intensity (a.u.)

Sequence | binding signal
TTCACAACACTTGCATGAACTCAGGTGTCAATGGTAAGGTCGGAGTCACCTAGTGCAG | 3560 fluorescence intensity (a.u.)
TGGCAAATAGTTCCGTGATGTCAGCTTGGAAGCATCCTGCCGGAGTCACCTAGTGCAG | 6410 fluorescence intensity (a.u.)
CTTAGCCGGCTATACGCGGCTACGTTGGCTGACTTGGTAGCGGAGTCACCTAGTGCAG | 4170 fluorescence intensity (a.u.)
CAACCTTTATCTGAAGTGGCAGGCACGTGGATTAGCAATACGGAGTCACCTAGTGCAG | 5790 fluorescence intensity (a.u.)
CATAGCCCTCTGTCGCGGGCGCCGCTGTCCACCGTCCTCCCGGAGTCACCTAGTGCAG | 43900 fluorescence intensity (a.u.)
CGAATCTTTTGAGCCTAATTAATCTATCATTAGCACATGTCGGAGTCACCTAGTGCAG | 3170 fluorescence intensity (a.u.)
GGATTGGCGACTCGACGTTGACAACATGACATATGAGGTACGGAGTCACCTAGTGCAG | 4210 fluorescence intensity (a.u.)
TCGCCGCCGCGGCCGCCTCCACCTCATCATCTCCCACCTCCGGAGTCACCTAGTGCAG | 7900 fluorescence intensity (a.u.)
CGGAGGGATTCGATTTGGAAGGAATTGGATTCGGAGTTGACGGAGTCACCTAGTGCAG | 33200 fluorescence intensity (a.u.)
CGGAGACGGGAGGCGAGGCGAGCGGCGCCGCGGAACGGGACGGAGTCACCTAGTGCAG | 18600 fluorescence intensity (a.u.)
CGTCCGCAGCACGCCACGGTAGCGCGACACCCGGCCTTCCCGGAGTCACCTAGTGCAG | 4600 fluorescence intensity (a.u.)
TACCTCTTCAGTACAGCTGCAGCTGCTGACTGCTCACTACCGGAGTCACCTAGTGCAG | 4340 fluorescence intensity (a.u.)
ACACAGCCACGCCCGTACGCAGCTACGTACGCACGCATCACGGAGTCACCTAGTGCAG | 5670 fluorescence intensity (a.u.)
CGCGGCAGATCCGCTGGTTGTGGCGGCGTCAGCGGTAGCCCGGAGTCACCTAGTGCAG | 4030 fluorescence intensity (a.u.)
AATATAGTGTTGTTTGGTACTATATCGAGTTGGATTAGTTCGGAGTCACCTAGTGCAG | 3190 fluorescence intensity (a.u.)
CACGCCAACTAGGATGGATAGATGGGCCACATGTATTCCACGGAGTCACCTAGTGCAG | 3530 fluorescence intensity (a.u.)
ACCGCCATGTAGGTGCCACGTCATCGCCACGTGGAACGAACGGAGTCACCTAGTGCAG | 32700 fluorescence intensity (a.u.)
CCGAGAGAAAGAGAGCAAGAGAGAGAGACGGGCTCAAGAGCGGAGTCACCTAGTGCAG | 4560 fluorescence intensity (a.u.)
TAGCAGCCAATTAGTCCACTTAATCACCCATGGATCGCGACGGAGTCACCTAGTGCAG | 3490 fluorescence intensity (a.u.)
ACCTCTGGTAGCAGCAGCAGCTCGCACGCAGCTCATCGTGCGGAGTCACCTAGTGCAG | 40700 fluorescence intensity (a.u.)
GAATGAATTGAAACAGACAATGCACACGCTTAGTCCATGACGGAGTCACCTAGTGCAG | 28800 fluorescence intensity (a.u.)
